Assay outcomes (PubChem BioAssay)
Anthrax LT inh: qHTS Assay for Anthrax Lethal Toxin Internalization; Cells, anthrax lethal toxin internalization, FRET ratio (460/530); Potency, µM (titrated, usually from 40 µM), inactives show at the highest dose activity change, negative = inhibition, usual class: inhibitors; 70,000 compounds, 0.67% hits; AID 912, 2007; note: % is set by controls: 0 for no effect and ±100 for the full control effect; nearly all actives have a fitted effect of over 50% in size
AmpC inh no det: Promiscuous and Specific Inhibitors of AmpC Beta-Lactamase (assay without detergent); 71,000 compounds, 1.8% hits; Potency, µM (highest dose often 28.7 µM), without a hit: at the top dose activity change, negative = inhibition; AmpC nitrocefin hydrolysis, absorbance 480 nm, no detergent; P00811; note: % of control where 0% means no effect
Target sequence (P00811 whole entry, looked up): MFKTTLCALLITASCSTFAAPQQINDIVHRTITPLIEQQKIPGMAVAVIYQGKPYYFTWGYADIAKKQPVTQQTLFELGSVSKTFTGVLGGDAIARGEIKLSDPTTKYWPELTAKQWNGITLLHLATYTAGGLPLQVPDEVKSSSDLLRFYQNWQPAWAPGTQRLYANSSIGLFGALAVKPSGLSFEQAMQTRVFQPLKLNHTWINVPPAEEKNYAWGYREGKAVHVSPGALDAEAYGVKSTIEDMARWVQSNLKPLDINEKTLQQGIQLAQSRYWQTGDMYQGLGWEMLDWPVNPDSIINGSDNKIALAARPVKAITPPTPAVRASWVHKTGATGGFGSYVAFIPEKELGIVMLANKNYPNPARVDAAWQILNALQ
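AmpC, 20 mM phosphate pH 7.0; 15 min cpd preinc, RT; start with nitrocefin (800 uM stock); A480 kinetic read, 20 s intervals, 4 min. No-enzyme wells = negative control.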
AmpC inh det: Promiscuous and Specific Inhibitors of AmpC Beta-Lactamase (assay with detergent); Potency, µM (titrated, usually from 28.7 µM), for the others: at the top dose activity change, negative = inhibition; purified AmpC, nitrocefin hydrolysis with detergent; 71,000 compounds, 0.09% hits; AID 584, 2007; active = well fitted curve in the direction sought with a large enough effect; inconclusive = small, poorly fitted or top-dose-only effect; note: % is set by controls: 0 for no effect and ±100 for the full control effect
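E. coli AmpC (5.3 nM) in 20 mM phosphate pH 7.0 with 0.01% Triton X-100, preincubated 15 min RT with compound; nitrocefin (2 uL of 800 uM stock) hydrolysis followed by 480 nm absorbance every 20 s over 4 min.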
SmPrx2 inh: Schistosoma Mansoni Peroxiredoxins (Prx2); AID 448, 2006; S. mansoni Prx2 activity coupled to TGR/GSH (TGR is thioredoxin glutathione reductase), NADPH fluorescence loss, qHTS; Potency, µM; 65,000 compounds, 0.07% hits; Schistosoma mansoni peroxiredoxin 2 (Prx2)
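Enzyme mix: 100 uM NADPH, 25 nM TGR, 700 uM GSH, 50 nM Prx2 in 100 mM phosphate pH 7.4, 10 mM EDTA, 0.01% Tween-20. 15 min RT with compound; NADPH/GSH added, H2O2 starts reaction; NADPH fluorescence read 8 min.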
Active calls of the source: *; u = inconclusive; x = not tested or not shown; ! = a repeat was not active; [ ] = remark or other dose. Compounds with a hit are over-represented: about 2.4% of the library has one in this group of screens. Unless noted, calls come from the whole dose curve. Potency is the fitted concentration of half-maximal effect.

SMILES	Anthrax LT inh	AmpC inh no det	AmpC inh det	SmPrx2 inh
Cn1c(=O)n(CC(=O)Nc2ccc(F)cc2)c2ccccc21	-8%	2%	-6%	>57
O=C(NC1CCCC1)C1CCCN(S(=O)(=O)c2cccc3cccnc23)C1 (stereo not drawn)	-14%	3.2µM*[single pt active]	14%	>57
Cc1ccc(-c2nc(NC(=O)CSc3nnc4scc(-c5ccccc5)n34)ns2)cc1	u	4µM*[single pt active]	26%	>57
CCCCOC(=O)C1[C@H]2C(=O)N(CCc3ccccc3)C[C@]23C=C[C@H]1O3 (stereo partly drawn)	12%	17%	-1%	>57
O=C(Nc1c2c(nn1-c1ccc(F)cc1)CSC2)c1ccc(S(=O)(=O)N2CCOCC2)cc1	-6%	24%	-1%	>57
CCOC(=O)N1CCN(C(=O)CS(=O)Cc2nc(-c3ccc(C)cc3)oc2C)CC1 (stereo not drawn)	-16%	109%	12%	>57
O=C(CSc1nnc2c(n1)[nH]c1ccc(F)cc12)OCc1ccccc1	-7%	10µM*	7%	>57
NC[C@H](O)c1cc(O)c(O)cc1F	-5%	-3%	-1%	>26
COc1ccc(-c2nc3cnc(N4CCNCC4)nc3n(CCC#N)c2=O)cc1	u	43%	-1%	>11
O=C1Nc2ccccc2OC1CC(=O)N1CCCC1 (stereo not drawn)	5%	4µM*[single pt active]	11%	>57
O=C1/C(=C/Nc2ccc3c(c2)OCO3)CCc2ccccc21	7.9µM*	-17%	4%	x
COc1ccc(S(=O)(=O)N2CCN(C)CC2)c2ccccc12	19%	4µM*[single pt active]	11%	>57
COc1ccc(CNc2oc(-c3ccccc3)nc2C#N)cc1	-2%	4µM*[single pt active]	15%	>57
c1ccc(C2CC(c3ccccc3)n3ncnc3N2)cc1 (stereo not drawn)	7%	16%	0%	>57
N#CCCn1c(=O)c(-c2ccc(Cl)cc2)nc2cnc(Oc3ccccc3)nc21	u	-2%	-2%	>57
Cn1cccc1C(=O)N1CCC[C@@]2(CCN(C(=O)Nc3cccc(F)c3)C2)C1	0%	14%	0%	>57
COc1cccc(Cn2c(C3CC3)nc3ccc(NC(=O)c4ccco4)cc3c2=O)c1	13µM*	45%	-5%	>57
O=C(Nc1nnc(N2CCCCCC2)s1)c1cc(-c2ccc(Br)cc2)on1	-11%	4µM*[single pt active]	11%	>57
CC1=CS/C(=C(/C#N)C(=O)N2CCCCC2)N1c1ccccc1	2%	5%	-1%	x
CN(C)c1ccc(-c2ccc3ncnc(N(C)Cc4ccco4)c3c2)cc1	10µM*	38%	-2%	>57
COc1ccccc1NC(=O)C1=C(C)Nc2ncnn2C1c1cccs1 (stereo not drawn)	u	10%	-2%	>57
CCOC(=O)c1cc2ccc(OC(=O)c3ccco3)cc2oc1=O	u	13%	-3%	>57
COc1ccccc1-c1ccc2ncnc(N3CCOCC3)c2c1	u	133%	7%	>57
CCOC(=O)N1CCN(c2c(NCC3CCN(Cc4cccc(C)c4)CC3)c(=O)c2=O)CC1	12%	4µM*[single pt active]	15%	>57
Cn1c(C(=O)N2CCCC2)cc2c(=O)n(C)c3ccccc3c21	2%	11%	12%	>57
SMILES	Anthrax LT inh	AmpC inh no det	AmpC inh det	SmPrx2 inh
CC(C)OCCCNC(=O)c1cc2c(=O)n(C)c3ccccc3c2n1C	5%	29%	14%	>57
Cc1ccc2[nH]c(=O)c(CN(CCc3ccccc3)C(c3nnnn3Cc3ccco3)C(C)C)cc2c1 (stereo not drawn)	u	5µM*	6%	>57
O=C(CSc1nnc(-c2cccnc2)n1Cc1ccco1)N1c2ccccc2Sc2ccccc21	16µM*	141%	1%	>57
O=c1cc(N2CCc3ccccc3C2)[nH]c(=O)n1-c1ccc(Br)cc1	8%	16µM*[single pt active]	-4%	>57
CN1CCN(c2ncc3nc(-c4cccs4)c(=O)n(C[C@H]4CCCO4)c3n2)CC1	u	121%	0%	>57
CN1[C@H](Cc2ccccc2)C=C[C@]1(C)C(=O)NCC1CC1	21%	64%	9%	x
Cc1ccc2oc(=O)c3cnn(CC(=O)N4CCCc5ccccc54)c3c2c1	14%	36%	6%	x
O=C(Nc1cccc(-c2nc3ccccc3[nH]2)c1)c1cccc(NC(=O)c2ccco2)c1	16µM*	-17%	-6%	x
CCOC(=O)N1CCN(c2c(NCCN3CCCCC3CC)c(=O)c2=O)CC1 (stereo not drawn)	-9%	4µM*[single pt active]	13%	>57
CCOc1ccc(-n2c(CC)nc3ccccc3c2=O)cc1	-17%	3.2µM*[single pt active]	12%	>57
CN(C)c1ccnc(SCc2ccccc2Cl)c1C#N	7.9µM*	-2%	-3%	>57
COc1ccc(S(=O)(=O)Cc2ccc(C(=O)N3CCCC3)o2)cc1	0%	3.2µM*[single pt active]	9%	>57
Cc1nc2ccc(S(=O)(=O)NC(C(=O)N3CCCC3)C(C)C)cc2s1 (stereo not drawn)	0%	4µM*[single pt active]	10%	>57
CCOP(=S)(OCC)Oc1ccc([N+](=O)[O-])cc1	-9%	-4%	8%	x
Cc1ccccc1-c1nc(CS(=O)CC(=O)NCc2ccccc2)c(C)o1 (stereo not drawn)	-5%	4µM*[single pt active]	13%	>57
COc1ncc2nc(-c3cc(F)cc(F)c3)c(=O)n(Cc3cccs3)c2n1	u	-8%	-1%	>57
O=C(Cn1ncc2c(=O)oc3ccccc3c21)N1CCCN(Cc2ccccc2F)C1	-13%	4µM*[single pt active]	24%	>57
CCC(=O)N1CCN(c2ccc(NC(=O)c3cc4ccccc4o3)cc2Cl)CC1	10µM*	109%	-5%	>57
COc1ccc(NC(=O)N2c3ccccc3CC2C)cc1OC (stereo not drawn)	4%	19%	-6%	>57
COc1ccccc1N1CCN(C(=O)c2sc3nc(-c4ccc(F)cc4)cn3c2C)CC1	16µM*	126%	13%	>57
OCC(CO)(CO)N=Cc1cc(Br)ccc1O	-20%	-6%	4%	>57
CCN1CCN(C(=O)c2cc3c(-c4ccc(Cl)cc4)nn(C)c3s2)CC1	5%	155%	9%	>57
COc1ccc(OC)c(CN2C(=O)c3ccccc3C2C(=O)NCc2cccnc2)c1 (stereo not drawn)	1%	4µM*[single pt active]	11%	>57
